In PubChem BioAssay (NCI) one finds growth inhibition data, which are given here for 39 compounds.

Where “and” joins values, the source holds several entries; their conditions need not be identical. Identical values can stand only once. This is part of a sample that, as a whole, favours compounds with a hit. Of some 79,000 tested, about 15% had one in any assay. Values without a mark were called inactive. No stated cut-off is given here; in the data, active means growth inhibition above about 70%; inactive means the rest.

One test can be described thus: NCI Yeast Anticancer Drug Screen. Data for the rad50 strain (AID 155).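 Further: 0% = growth of vehicle-only cultures of the same strain.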 Conditions: S. cerevisiae rad50 strain growth inhibition, hits give high values; at 50.0 µM unless noted. Summed up: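 Compounds were tested on a yeast strain with an engineered DNA damage repair alteration; the reported value is growth inhibition normalised to vehicle treatment.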
For `ClCc1ccccc1C(c1ccccc1)c1ccccc1`, the growth inhibition is -0.8%. As to `CCOC(=O)c1c(C)[nH]c(C(=O)CCN(C)C)c1C`, the growth inhibition was 7.35%. On to `COc1ccc2c(c1)[nH]c1c3ccc(OC)cc3oc(=O)c21`, for which the growth inhibition was -52%. Still for that read-out and setting: as for `COc1c2c(c(OC)c3ccccc13)C(=O)C1=C(CC=CC1)C2=O`, the figure is 4%; as for `CC(C)(O)C1CC(=O)C(C)(C2C(O)CC3(C)C4CC=C5C(CCC(O)C5(C)C)C4(C)C(=O)CC23C)O1` (stereo unspecified), 65%. As to `CC(C)C1=CCC2C(=C1)CCC1C(C)(N=C=O)CCCC21C` (stereo unspecified), the growth inhibition is -28.6%. With `CC1CCC(c2ccccc2)(c2ccccc2)C1=O` (stereo unspecified), the growth inhibition is 11.8%. Still for that read-out and setting: the same measure for `Clc1ccc(N=Nc2nc3ccccc3nc2N=Nc2ccc(Cl)cc2Cl)c(Cl)c1`: -32.5%; for `CC(=O)c1c(Cl)nnc(-c2ccccc2)c1-c1ccccc1`: -9%.

Turning to `C/C=C/C#C/C=C1/C=CC(=O)O1`, the growth inhibition was -5.95%. With `O=C1c2ccccc2C(=O)c2c3c(cc(NCCNCCO)c21)N(CCO)CCN3`, the growth inhibition is 29.4%. On to `Nc1c(F)cc(I)cc1F`, for which the growth inhibition is -3.95%. For `Cc1cccc(NC(=O)Nc2ccccc2F)n1`, the growth inhibition is -2.7%. Take `O=C(CC(=O)C(F)(F)F)c1ccccc1.O=C(CC(=O)C(F)(F)F)c1ccccc1.[Mn]`: the growth inhibition is -1.85%. The same measure, in the same setting: the same measure for `CN(C)C(CCC(=O)NC(C)(C)C)CC(=O)NC(C)(C)C` (stereo unspecified): 0.2%; for `CCCC1([N+]2(C)CCCC2)CS(=O)C1CC` (stereo unspecified): -3.8%; for `c1ccc2nc3c(cc2c1)NCC3`: -2.3%. Same read-out and setting: the same measure for `CCCCOC(=O)c1cccc(C)c1`: -3%; for `COc1cc(/C=C/C(=O)c2c(=O)o[nH][n+]2-c2ccccc2)ccc1[O-]`: -3.75%; for `O=Nc1c(O)c2ccccc2[nH]c1=O`: 15.6%. The same measure, in the same setting: the same measure for `O=C(O)CCCl`: -8.95% and -10.8%; for `C=CCNC(=S)NNc1nc(C)cc(=O)[nH]1`: 30.1%; for `O=S1(=O)OCCOS(=O)(=O)C1Cc1nc2ccccc2[nH]1`: 3.25%.

A further test in a line: NCI Yeast Anticancer Drug Screen. Data for the mec2-1 strain (AID 157). Conditions: S. cerevisiae mec2-1 strain, hits give high values; at 50.0 µM unless noted. Summed up:
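Vehicle-treated cultures served as reference for growth inhibition of compound-exposed mec2-1 yeast.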
`CCOC(=O)/C=C/CCC(C)(C)COC(C)=O`: the growth inhibition was -1.4%.

`C=C(C)C(=O)O[C@H]1[C@H]2[C@H](OC(=O)[C@H]2C)[C@H](O)[C@@H](C)[C@@H]2C=CC(=O)[C@]21C`: the growth inhibition is 30.5%.

On to `O=c1oc(-c2ccc([N+](=O)[O-])cc2)nc2cc(Cl)ccc12`, for which the growth inhibition is 9.15%. `O=C(/C=C/c1ccc(O)c(O)c1)OC1CC(O)(C(=O)O)CC(O)C1O` (stereo unspecified) (tested in a mixture with another compound): the growth inhibition was -13.9%.

Turning to `Cc1ccc(C2OC3=C(Nc4ccc([N+](=O)[O-])cc4N3)C2=O)cc1` (stereo unspecified), the growth inhibition was 7.75%.

Regarding `CC(=O)CC(=O)NCC1CCC(CNC(=O)CC(C)=O)CC1` (stereo unspecified), the growth inhibition is -33%. Regarding `Cc1[nH]c(=S)[nH]c1C`, the growth inhibition was 9.5%. On the same count and under the same terms, as for `C[N+](C)=c1nc(N2CCOCC2)ss1`, the figure is 0.65%; as for `O=C(O)C1C2OC3C(OC(=O)C31)C2Br` (stereo unspecified), 6.75% and -15.9%; as for `O=C1NC(Cc2ccccc2)C(=O)NC1Cc1ccccc1` (stereo unspecified), -6.7%. As for `CCCCC(NC(=O)C(C)NC(=O)OCc1ccccc1)C(=O)O` (stereo unspecified), the growth inhibition is 6.3%. Same read-out and setting: the same measure for `CC1(C)N=C(Oc2cc(Cl)cc(Cl)c2)NC(=S)N1`: -8.3%; for `c1ccc2c(c1)ccc1c[n+]3ccccc3cc12`: 23.1%; for `O=C(F)c1cccc2ccccc12`: -14.7%. For the compound `Cc1c2ccccc2nc(CS(C)(=O)=O)[n+]1[O-]`, the growth inhibition was -1.8%. For the compound `COc1ccc(C=C(C(=O)O)C(=O)O)cc1`, the growth inhibition was -11.6%. Turning to `ClCc1ccccc1C(c1ccccc1)c1ccccc1`, the growth inhibition was 20.4%. Regarding `CCOC(=O)c1c(C)[nH]c(C(=O)CCN(C)C)c1C`, the growth inhibition was 0.2%.

As to `COc1ccc2c(c1)[nH]c1c3ccc(OC)cc3oc(=O)c21`, the growth inhibition is -50%. As to `COc1c2c(c(OC)c3ccccc13)C(=O)C1=C(CC=CC1)C2=O`, the growth inhibition was 18.4%. Same read-out and setting: as for `CC(C)(O)C1CC(=O)C(C)(C2C(O)CC3(C)C4CC=C5C(CCC(O)C5(C)C)C4(C)C(=O)CC23C)O1` (stereo unspecified), the figure is 63%; as for `CC(C)C1=CCC2C(=C1)CCC1C(C)(N=C=O)CCCC21C` (stereo unspecified), -10.1%; as for `CC1CCC(c2ccccc2)(c2ccccc2)C1=O` (stereo unspecified), -1.8%.
